In publication PMC10726135, “HNF4α isoforms regulate the circadian balance between carbohydrate and lipid metabolism in the liver”:
In all, about 18,000 sequences were measured (“log2 normalized intensity”: median about 0.39, highest 2% from about 6.6 on). The entries come from a sample that favours the highest values as a whole.

Each sequence was assayed against T1, HNF4alpha2 (COS-7 nuclear extract) (Homo sapiens, UniProt P41235 1-474) (assay: protein-binding microarray; COS-7 nuclear extract on double-stranded Agilent 4x180k PBM; binding buffer, salt, pH and temperature not given in the material; high values mean tight binding). Conditions: chain copies: 2; label: 3' end of strand 1 on the slide; dsDNA, one strand shown.
T1 sequence: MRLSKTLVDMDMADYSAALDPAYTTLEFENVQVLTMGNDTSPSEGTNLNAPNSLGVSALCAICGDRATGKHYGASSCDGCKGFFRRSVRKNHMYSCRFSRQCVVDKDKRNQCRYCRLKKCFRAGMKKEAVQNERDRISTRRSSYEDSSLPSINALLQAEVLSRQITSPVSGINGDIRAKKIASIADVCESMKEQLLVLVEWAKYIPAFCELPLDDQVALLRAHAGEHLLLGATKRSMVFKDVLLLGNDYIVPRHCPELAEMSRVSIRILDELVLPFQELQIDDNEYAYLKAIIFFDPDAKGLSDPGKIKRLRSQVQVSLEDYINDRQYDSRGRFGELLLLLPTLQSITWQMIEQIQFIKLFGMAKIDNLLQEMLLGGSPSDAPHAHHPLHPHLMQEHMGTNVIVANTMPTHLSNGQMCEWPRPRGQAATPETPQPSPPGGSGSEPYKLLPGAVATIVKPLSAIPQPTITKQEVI
Method in brief: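 A custom Agilent SurePrint G3 4x180k array, spotted in quadruplicate with ~44,000 test sequences as ~60-nt oligonucleotides made double-stranded, was incubated with nuclear extracts. The extracts came from COS-7 cells transiently transfected by CaPO4 with a human HNF4α isoform expression vector. Bound HNF4α was imaged on an Agilent G2565CA scanner at 2-µm resolution, and the binding signal was taken as Agilent software's background-corrected, normalized gProcessedSignal.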

Row | Sequence | binding signal [log2 normalized intensity]
1 | AACACAGGTGACCTTTGCTCCGGTTCCCAAGCCTAGGGAGATTAGAGTATCGGTCGA | 6.26
2 | AGACAACCTTTGGTCACTTGTAAGATACTGGCCTAGGGAGATTAGAGTATCGGTCGA | 2.43
3 | AAACAATGACCTCTGCACCCTTCCCTGAGTGCCTAGGGAGATTAGAGTATCGGTCGA | 3.51
4 | TTGCACCAGTTTCTCAACAGACCCCTGAATGCCTAGGGAGATTAGAGTATCGGTCGA | 2.27
5 | TGGCTGGGCCCTGACCTCAAGTGACCTTTGGCCTAGGGAGATTAGAGTATCGGTCGA | 7.17
6 | GGGCGAGAGAGTTCTATGGGATGACCTTTGGCCTAGGGAGATTAGAGTATCGGTCGA | 6.25
7 | AAGGTGTATGTGGACTTTCAACTGCAGGGGGCCTAGGGAGATTAGAGTATCGGTCGA | 3.47
8 | CACCTTTTTTGGCCTTTACCCCTTGAGTTTGCCTAGGGAGATTAGAGTATCGGTCGA | 3.93
9 | AGGAATGAGACATGAATCCATCCCACCTCAGCCTAGGGAGATTAGAGTATCGGTCGA | -0.775
10 | AATTACCATTCTTGAGGACAGGCCAAATCCGCCTAGGGAGATTAGAGTATCGGTCGA | 0.0816
11 | GTCCACACATTCCTAGACCTTTGACCTTTAGCCTAGGGAGATTAGAGTATCGGTCGA | 8.13
12 | TCATGGCTCACTGCACCTTGACCTCCTGGGGCCTAGGGAGATTAGAGTATCGGTCGA | 4.99
13 | GGTCAGAAAAAGCTGACGCCCCACCCCCTCGCCTAGGGAGATTAGAGTATCGGTCGA | 5.94
14 | CTTTGGACTTTTGAACTAAGGCTGGAATGAGCCTAGGGAGATTAGAGTATCGGTCGA | 2.92
15 | GAGTACTTGGACTTTAACCTTTAGATTACTGCCTAGGGAGATTAGAGTATCGGTCGA | 7.31
16 | ATACAGAATCAATGCCTGATTCCAAAGTCCGCCTAGGGAGATTAGAGTATCGGTCGA | 5.95
17 | CATGTGGTCCTAAGACTAACCTTTGACCATGCCTAGGGAGATTAGAGTATCGGTCGA | 7.89
18 | ATATCCTGACTGCTGACCTTTAAGCCTATAGCCTAGGGAGATTAGAGTATCGGTCGA | 3.85
19 | GATGGGCCAGGCAGGACAGTTTTGTGTGTTGCCTAGGGAGATTAGAGTATCGGTCGA | 1.11
20 | GTCAAGCAATGATCTTCATGAACTTCTGTCGCCTAGGGAGATTAGAGTATCGGTCGA | 1.26
21 | TCCCTTCCCCCCTCCTCATTGAGAGTTTTAGCCTAGGGAGATTAGAGTATCGGTCGA | 4.2
22 | GTGTGACCTTTGCCTTCTTGACATCTCTCTGCCTAGGGAGATTAGAGTATCGGTCGA | 4.43

Row | Sequence | binding signal [log2 normalized intensity]
23 | TCTGCAGCAGATGGCCAGCCTTTGGACTTTGCCTAGGGAGATTAGAGTATCGGTCGA | 7.15
24 | ATGAACTTTGACCCACCTACATTGATATTCGCCTAGGGAGATTAGAGTATCGGTCGA | 4.81
25 | CTTTCATACGTTTAACAGTTCCTCCTGGAAGCCTAGGGAGATTAGAGTATCGGTCGA | 1.18
26 | CCCCACCCCCACTGCCTGACCCCAAGTAATGCCTAGGGAGATTAGAGTATCGGTCGA | 6.98
27 | AAGCTTCACAAAGGGCTGAGGTTAAAGTCCGCCTAGGGAGATTAGAGTATCGGTCGA | 6.22
28 | GAGGTGTCAGCCACCCCTCCTCCTGGGGGCGCCTAGGGAGATTAGAGTATCGGTCGA | 2.64
29 | GATCCAAAAGACCCAGGTGTGTTGCAACTTGCCTAGGGAGATTAGAGTATCGGTCGA | 0.84
30 | CCTCTGTCTCTCAGGCACAGCTCGACCTTTGCCTAGGGAGATTAGAGTATCGGTCGA | 5.94
31 | TTATGCAGACCTTTGCCCTTTGTTTACATAGCCTAGGGAGATTAGAGTATCGGTCGA | 5.27
32 | TTGGCTCTTATGTCCCTCCTGACCTTTGGAGCCTAGGGAGATTAGAGTATCGGTCGA | 8.6
33 | CCAGTTCTTTTGACCTTTGCCTCATTCTTAGCCTAGGGAGATTAGAGTATCGGTCGA | 6.03
34 | GACATCTGGAAATGTTTGTAGGGACTTTGAGCCTAGGGAGATTAGAGTATCGGTCGA | 4.28
35 | AAAGAGCCATGGACTGCTGACCTTTGAACCGCCTAGGGAGATTAGAGTATCGGTCGA | 9.3
36 | GGAGTGACCCTGGGAGCAAAGGTCAAGAGTGCCTAGGGAGATTAGAGTATCGGTCGA | 6.55
37 | AATTCCAGTTTGGACTTTGATCCTGATGACGCCTAGGGAGATTAGAGTATCGGTCGA | 9.15
38 | AAGGGCTGAGGTTAAAGTCCACATTCTTTAGCCTAGGGAGATTAGAGTATCGGTCGA | 5.76
39 | TATAAAGGTCAACTGCCCTCTCAAATTACAGCCTAGGGAGATTAGAGTATCGGTCGA | 1.51
40 | TATCTTTGGAGAATGCCTTTTGTGTAGGAGGCCTAGGGAGATTAGAGTATCGGTCGA | 1.64
41 | ATTGGGTCCACACATTCCTAGACCTTTGACGCCTAGGGAGATTAGAGTATCGGTCGA | 3.26
42 | TCTGTATGTCTAAGGTTTCTCAGCCCCATCGCCTAGGGAGATTAGAGTATCGGTCGA | 4.27
43 | CATACTTCTTCCTGTTTGACCTTCGAACCCGCCTAGGGAGATTAGAGTATCGGTCGA | 9.59
